Experimental data published in PubChem BioAssay (NCI).
The panel holds about 83,000 compounds, 20% with a hit somewhere; the sample as a whole holds those more often.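 The endpoint reported here, percent growth, reads 100 for growth as untreated, 0 for no net growth and -100 for all cells dead.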 The source made the active and inactive calls. How the source made its calls: active means growth percent below 10; inactive means the rest.

Columns and labels:
Experiment in all cases: NCI-60 one-dose screen, 48 h (100 = growth as untreated, 0 = no growth, -100 = all killed)
[1] = test system: HCT-15 colon; details: 10 µM
[2] = test system: HT29 colon; details: 10 µM
[3] = test system: SNB-75 CNS; details: 10 µM
[4] = test system: SNB-19 CNS; details: 10 µM
[5] = test system: U251 CNS; details: 10 µM
[6] = test system: PC-3 prostate; details: 10 µM
[7] = test system: SK-MEL-5 melanoma; details: 10 µM
[8] = test system: UACC-62 melanoma; details: 10 µM unless noted
[9] = test system: LOX IMVI melanoma; details: 10 µM
[10] = test system: SK-MEL-28 melanoma; details: 10 µM

Measured: growth

Cc1ncc(C#N)c(N)n1
inactive: [1] 100% | [2] 112% | [3] 77.8% | [4] 102% | [5] 100% | [6] 90% | [7] 89.9% | [8] 99.7% | [9] 100% | [10] 102%

CN(C)c1ccc(C(c2ccc(O)cc2)c2ccc(N(C)C)cc2)cc1
inactive: [1] 70.8% | [2] 86.2% | [3] 87.3% | [4] 97.2% | [5] 98.5% | [6] 88.7% | [7] 90.5% | [8] 79.8% | [9] 88% | [10] 101%

Cc1ccc(Cl)cc1N1C(=O)CC(Sc2ccccc2N)C1=O (stereo not given)
inactive: [1] 93.4% | [2] 109% | [3] 65.5% | [4] 102% | [5] 102% | [6] 89.5% | [7] 110% | [8] 95.8% | [9] 94.7% | [10] 92.5%

O=C(O)COCC(=O)O
inactive: [1] 103% | [2] 105% | [3] 81.4% | [4] 108% | [5] 94.7% | [6] 97% | [7] 102% | [8] 111% | [9] 101% | [10] 98.3%

CCO/C=C1\SC(=S)N(c2cccc(C)c2)C1=O
inactive: [1] 101% | [2] 102% | [3] 80.6% | [4] 111% | [5] 98.6% | [6] 92.5% | [7] 102% | [8] 105% | [9] 104% | [10] 104%

C[N+](C)(C)C(=O)c1ccccc1
inactive: [1] 101% | [2] 104% | [3] 94.8% | [4] 102% | [5] 107% | [6] 102% | [7] 105% | [8] 94% | [9] 99.9% | [10] 116%

CCCCNC1(C#N)CCN(Cc2ccccc2)CC1
inactive: [1] 108% | [2] 106% | [3] 84.2% | [4] 91.1% | [5] 101% | [6] 96.1% | [7] 107% | [8] 95% | [9] 99.7% | [10] 102%

N#CC1(Nc2ccc3c4c(cccc24)CC3)CCCCC1
inactive: [1] 106% | [2] 89.1% | [3] 78.6% | [4] 107% | [5] 99.8% | [6] 90.8% | [7] 91.6% | [8] 106% | [9] 97.6% | [10] 103%

CC1(C(N)=O)CCC(C(=O)O)C1(C)C (stereo not given)
inactive: [1] 96.4% | [2] 104% | [3] 92.4% | [4] 99% | [5] 98.2% | [6] 98.1% | [7] 98% | [8] 87% | [9] 104% | [10] 103%

COC(=O)c1cccnc1
inactive: [1] 103% | [2] 101% | [3] 88.2% | [4] 95.3% | [5] 99.4% | [6] 95.2% | [7] 96.4% | [8] 90.8% | [9] 95.6% | [10] 103%

CCN=c1cc2sc3cc(NCC)c(C)cc3nc-2cc1C
active: [1] 8.95% | [4] 4.67% | [6] 3.93% | [7] -56.9% | [9] 2.17%
inactive: [2] 16.7% | [3] 52% | [5] 10.7% | [8] 61.3% | [10] 60.4%

Nc1ncnc2c1nc(N)n2C1OC(CO)C(O)C1O (stereo not given)
active: [1] -7.88% | [2] -4.96% | [3] -75.8% | [4] -16.5% | [5] 2.54% | [6] -11.7% | [7] -87.6% | [8] -68.3% | [9] -80.3% | [10] -48.1%

COc1ccc(-c2cc3c(nn2)-c2ccccc2C3=O)cc1
active: [2] -24.8% | [3] -4.76% | [5] -3.45% | [10] -49.3%
inactive: [1] 36.7% | [4] 78.9% | [6] 18% | [7] 85.3% | [8] 84.7% | [9] 43.3%

COc1cc(/C=N\Nc2ccccc2)ccc1OC(=O)c1ccccc1
active: [9] 3.86%
inactive: [1] 24.4% | [2] 72.5% | [3] 85.4% | [4] 108% | [5] 81.5% | [6] 49.8% | [7] 74.7% | [8] 24.4% | [10] 87.6%

CCn1c(=O)n(C)c2c(=O)n(C)c(=O)n(C)c21
inactive: [1] 106% | [2] 101% | [3] 97.1% | [4] 102% | [5] 99.3% | [6] 97.4% | [7] 103% | [8] 107% | [9] 96.4% | [10] 118%

CC(=O)c1cc2c(cc1F)C(C)(C)CCC2(C)C
inactive: [1] 100% | [2] 106% | [3] 84.8% | [4] 102% | [5] 104% | [6] 95.6% | [7] 102% | [8] 97.1% | [9] 96% | [10] 107%

CCOC(=O)C(O)C(O)C(=O)OCC (stereo not given)
inactive: [1] 99.1% | [2] 105% | [3] 99% | [4] 103% | [5] 102% | [6] 98% | [7] 97.5% | [8] 102% | [9] 99.8% | [10] 106%

COc1cc(C(N)=O)cc(OC)c1OC
inactive: [1] 101% | [2] 102% | [3] 86.6% | [4] 99.2% | [5] 96.5% | [6] 106% | [7] 106% | [8] 94.2% | [9] 104% | [10] 116%

CC(C)OC(=O)c1cc(NC(=S)OC(C)C)ccc1Cl
inactive: [1] 87.8% | [2] 70.5% | [3] 109% | [4] 92.3% | [5] 96.6% | [6] 83.3% | [7] 44% | [8] 77.1% | [9] 93.4% | [10] 101%

Cc1c(O)cccc1O
inactive: [1] 116% | [2] 106% | [3] 99.1% | [4] 97.6% | [5] 98.7% | [6] 96.9% | [7] 106% | [8] 94.9% | [9] 106% | [10] 122%

Cn1cnc2nc(Cl)nc(Cl)c21
active: [2] -29.9%
inactive: [1] 31.7% | [3] 47.9% | [4] 61.4% | [5] 14.2% | [6] 25.1% | [7] 16% | [8] 54.9% | [9] 18.1% | [10] 65.1%

COc1ccccc1NC(=O)c1cc2cc(Br)ccc2cc1O
inactive: [2] 72.8% | [3] 12.4% | [4] 27.3% | [8] 24.3% | [10] 34.6%
active: [1] 7.97% | [5] 8.67% | [6] -35.3% | [7] -74.6% | [9] 3.26%

O=[N+]([O-])c1ccccc1N=Nc1ccc(O)cc1O
inactive: [1] 112% | [2] 112% | [3] 91.5% | [4] 111% | [5] 115% | [6] 97.2% | [7] 106% | [8] 124% | [9] 99.8% | [10] 121%

COc1ccc(C)cc1OC
inactive: [1] 104% | [2] 108% | [3] 104% | [4] 107% | [5] 97.2% | [6] 105% | [7] 99.7% | [8] 99.5% | [9] 96.1% | [10] 115%

C=CC(O)CCC (stereo not given)
inactive: [1] 98% | [2] 99.7% | [3] 95.7% | [4] 100% | [5] 92.8% | [6] 90% | [7] 107% | [8] 95.9% | [9] 98.6% | [10] 98.3%

CCC(C#N)(CC)c1ccccc1
inactive: [1] 90.6% | [2] 110% | [3] 84.6% | [4] 99.5% | [5] 109% | [6] 102% | [7] 98.6% | [8] 89.5% | [9] 97.9% | [10] 108%

NC(N)=Nc1cc2ccccc2c2ccccc12
inactive: [1] 85.7% | [2] 65.3% | [3] 57% | [4] 82.2% | [5] 79.4% | [6] 61.5% | [7] 85.9% | [8] 75% | [9] 74.9% | [10] 88.3%

COc1cc2nn(-c3ccccc3N)nc2cc1OC
inactive: [1] 102% | [2] 103% | [3] 72.6% | [4] 99.9% | [5] 91.7% | [6] 97.8% | [7] 98.4% | [8] 103% | [9] 94.7% | [10] 109%

O=S(=O)(O)C(Nc1ccccc1)c1ccccc1 (stereo not given)
inactive: [1] 105% | [2] 105% | [3] 71.9% | [4] 101% | [5] 101% | [6] 102% | [7] 77.3% | [8] 88.9% | [9] 93.8% | [10] 104%

COC(=O)C(O)c1ccccc1 (stereo not given)
inactive: [1] 105% | [2] 122% | [3] 93% | [4] 102% | [5] 104% | [6] 94.6% | [7] 104% | [8] 94.1% | [9] 107% | [10] 103%
